Reference: the supplement of paper PMC12645437, “Orthogonal IMiD-Degron Pairs Induce Selective Protein Degradation in Cells” (ACS Chemical Biology, 2025)
The full ranking holds about 8,300 sequences; the median of “log2 fold change of degron read counts, EGFP-low vs EGFP+ sorted cells (limma voom), compound-induced degradation” is about -1.1, and the highest 2% start at about 3.2. The list comes from a sample in which the highest values are over-represented; it also holds similar and randomly drawn sequences.

B1: 46F_47I_49N_50I_52G_53A_54D_55F_67L_, Q9UKT9 (peptide)
chain: FICNICGADFTQKGNLLRHIKL
B2: 46F_47T_49D_50V_52G_53A_54I_55F_67L_, Q9UKT9 (peptide)
chain: FTCDVCGAIFTQKGNLLRHIKL
B3: 46F_47A_49E_50I_52G_53R_54Y_55F_67L_, Q9UKT9 (peptide)
chain: FACEICGRYFTQKGNLLRHIKL
B4: 46F_47S_49P_50I_52G_53A_54M_55F_67L_, Q9UKT9 (peptide)
chain: FSCPICGAMFTQKGNLLRHIKL
B5: 46F_47Q_49P_50I_52G_53A_54D_55F_67L_, Q9UKT9 (peptide)
chain: FQCPICGADFTQKGNLLRHIKL
B6: 46F_47V_49P_50I_52G_53A_54M_55F_67L_, Q9UKT9 (peptide)
chain: FVCPICGAMFTQKGNLLRHIKL
B7: 46F_47Q_49P_50I_52G_53A_54M_55F_67L_, Q9UKT9 (peptide)
chain: FQCPICGAMFTQKGNLLRHIKL
B8: 46F_47G_49P_50I_52G_53A_54M_55F_67L_, Q9UKT9 (peptide)
chain: FGCPICGAMFTQKGNLLRHIKL
B9: 46F_47H_49P_50I_52G_53A_54M_55F_67L_, Q9UKT9 (peptide)
chain: FHCPICGAMFTQKGNLLRHIKL
B10: 46F_47Y_49P_50I_52G_53A_54M_55F_67L_, Q9UKT9 (peptide)
chain: FYCPICGAMFTQKGNLLRHIKL
B11: 46F_47V_49P_50I_52G_53A_54D_55F_67L_, Q9UKT9 (peptide)
chain: FVCPICGADFTQKGNLLRHIKL
B12: 46F_47S_49P_50I_52G_53A_54D_55F_67L_, Q9UKT9 (peptide)
chain: FSCPICGADFTQKGNLLRHIKL
B13: 46F_47G_49N_50I_52G_53A_54C_55F_67L_, Q9UKT9 (peptide)
chain: FGCNICGACFTQKGNLLRHIKL
B14: 46F_47D_49N_50V_52G_53A_54M_55F_67L_, Q9UKT9 (peptide)
chain: FDCNVCGAMFTQKGNLLRHIKL
B15: 46F_47E_49P_50Q_52G_53A_54K_55F_67L_, Q9UKT9 (peptide)
chain: FECPQCGAKFTQKGNLLRHIKL
B16: 46F_47W_49D_50I_52G_53A_54L_55F_67L_, Q9UKT9 (peptide)
chain: FWCDICGALFTQKGNLLRHIKL
B17: 46F_47N_49P_50I_52G_53A_54G_55F_67L_, Q9UKT9 (peptide)
chain: FNCPICGAGFTQKGNLLRHIKL
B18: 46L_47V_49E_50I_52G_53F_54F_55C_67L_, Q9UKT9 (peptide)
chain: LVCEICGFFCTQKGNLLRHIKL
B19: 46F_47W_49P_50I_52G_53A_54C_55F_67L_, Q9UKT9 (peptide)
chain: FWCPICGACFTQKGNLLRHIKL
B20: 46F_47I_49P_50I_52G_53A_54C_55F_67L_, Q9UKT9 (peptide)
chain: FICPICGACFTQKGNLLRHIKL
B21: 46F_47V_49P_50I_52G_53A_54C_55F_67L_, Q9UKT9 (peptide)
chain: FVCPICGACFTQKGNLLRHIKL
B22: 46F_47L_49P_50I_52G_53A_54C_55F_67L_, Q9UKT9 (peptide)
chain: FLCPICGACFTQKGNLLRHIKL
B23: 46F_47M_49P_50I_52G_53A_54C_55F_67L_, Q9UKT9 (peptide)
chain: FMCPICGACFTQKGNLLRHIKL
B24: 46F_47N_49P_50I_52G_53A_54C_55F_67L_, Q9UKT9 (peptide)
chain: FNCPICGACFTQKGNLLRHIKL
B25: 46F_47D_49P_50I_52G_53A_54C_55F_67L_, Q9UKT9 (peptide)
chain: FDCPICGACFTQKGNLLRHIKL
B26: 46F_47Q_49P_50I_52G_53A_54C_55F_67L_, Q9UKT9 (peptide)
chain: FQCPICGACFTQKGNLLRHIKL
B27: 46F_47A_49P_50I_52G_53A_54C_55F_67L_, Q9UKT9 (peptide)
chain: FACPICGACFTQKGNLLRHIKL
B28: 46F_47Y_49P_50I_52G_53A_54C_55F_67L_, Q9UKT9 (peptide)
chain: FYCPICGACFTQKGNLLRHIKL
B29: 46F_47C_49P_50I_52G_53A_54C_55F_67L_, Q9UKT9 (peptide)
chain: FCCPICGACFTQKGNLLRHIKL
B30: 46F_47S_49P_50I_52G_53A_54C_55F_67L_, Q9UKT9 (peptide)
chain: FSCPICGACFTQKGNLLRHIKL

Molecular target: T1, CRBN, Q96SW2
T1 chain: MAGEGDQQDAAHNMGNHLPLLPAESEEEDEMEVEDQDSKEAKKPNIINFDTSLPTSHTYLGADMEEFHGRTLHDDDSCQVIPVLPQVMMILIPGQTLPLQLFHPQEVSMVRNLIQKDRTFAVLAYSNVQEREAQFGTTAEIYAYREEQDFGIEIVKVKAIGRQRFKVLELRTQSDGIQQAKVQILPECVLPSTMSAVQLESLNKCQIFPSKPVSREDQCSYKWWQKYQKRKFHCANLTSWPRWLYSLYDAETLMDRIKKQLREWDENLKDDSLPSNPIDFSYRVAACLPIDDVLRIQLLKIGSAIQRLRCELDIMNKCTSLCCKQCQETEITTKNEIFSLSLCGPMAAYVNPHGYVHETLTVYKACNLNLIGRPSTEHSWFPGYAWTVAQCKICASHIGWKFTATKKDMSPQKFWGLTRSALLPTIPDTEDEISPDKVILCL
Assay: log2 fold change of degron read counts, EGFP-low vs EGFP+ sorted cells (limma voom), compound-induced degradation; higher = more compound-induced degradation of the degron-EGFP fusion; degrons are variants of IKZF1/3 zinc finger 2; compound dose not given here
Conditions: Jurkat, 18 h
Experimental: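 Pooled library of 8380 IKZF3 ZF2 degron mutants (positions 146-167 varied within the IKZF3 130-189 degron; only the varied core is printed, flanks not printed) fused to EGFP with IRES-mCherry, lentivirally expressed in Jurkat cells. mCherry+ cells were treated with one IMiD compound for 18 h (dose not stated) and FACS-sorted into EGFP-low and EGFP+ populations. Degron sequences were counted by NGS, and log2FC (EGFP-low vs EGFP+) was estimated by limma voom over 3 biological replicates.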

[1] = compound: compound 19 (5-tert-butyl-thalidomide)
[2] = compound: compound 22 (5-morpholino-thalidomide)
[3] = compound: compound 33 (diphenyl IMiD analogue)
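Note: pooled lentiviral library of zinc finger degron-EGFP fusions in mCherry-positive Jurkat cells, FACS-sorted after compound exposure, with degron abundance counted by next-generation sequencing.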

Sequence	log2 fold change of degron read counts [1]	log2 fold change of degron read counts [2]	log2 fold change of degron read counts [3]	log2 fold change of degron read counts (compound: thalidomide)
B1	-2.47	-1.85	-1.03	-0.92
B2	-2.2	-1.5	-0.885	-0.951
B3	1.02	-1.33	-1.87	-1.22
B4	1.66	1.01	1.5	0.771
B5	0.457	1.55	2.48	3.81
B6	-0.498	1.33	1.86	1.85
B7	-0.249	2.56	2.51	3.62
B8	3.33	2.19	1.89	0.606
B9	1.97	1.9	1.34	0.306
B10	2.65	2.73	2.02	0.0372
B11	-1.19	1.3	1.21	1.95
B12	1.3	0.182	1.52	0.227
B13	1.07	2.09	1.61	0.355
B14	-2.41	-2.06	-1.24	-0.963
B15	-1.95	-2.7	-2.13	0.127
B16	2.43	2.23	0.921	-1.11
B17	2.9	0.718	0.577	0.35
B18	0.178	0.388	0.876	1.42
B19	3.58	3.31	2.4	1.46
B20	-0.628	2.02	1.94	2.17
B21	0.0061	2.13	2.08	2.38
B22	0.664	-0.175	1.79	1.62
B23	-0.174	0.429	2.49	1.41
B24	2.34	1.06	1.37	0.843
B25	1.96	0.401	2.22	2.13
B26	0.828	3.06	2.53	3.77
B27	3.48	2.09	1.78	1.06
B28	3.5	3.63	2.59	1.59
B29	2.52	2.23	2.82	2.11
B30	2.84	2.22	2.64	1.47
